We go through 39 compounds from PubChem BioAssay.

Molecules are shown by their SMILES. Unmarked numbers belong to inactive results. The source made the active and inactive calls. No stated cut-off is given here; in the data, active means fold change permeability below about 0.7 or above about 1.3; inactive means in between.

The test is described as follows: modulators of brain endothelial barrier permeability, primary screen, cell-based, FITC-avidin fluorescence, HTS (AID 1963498). Further: test concentration not given here. The settings on record: actives lie on both sides.
`CSc1ccc2c(c1)N(CCC1CCCCN1C)c1ccccc1S2` (centres undefined): the fold change permeability is 1.4 (active).
The value for `CN1CCC(=C2c3ccccc3CC(=O)c3sccc32)CC1` was 1.4 (active); that for `Cc1cc2c(s1)Nc1ccccc1N=C2N1CCN(C)CC1` was 0.7 (active).
The value for `C=C(C)C1CC=C(C(=O)O)CC1` (centres undefined) was 0.9.
The value for `Nc1ccn([C@@H]2O[C@H](CO)[C@@H](O)[C@@H]2O)c(=O)n1` was 1; that for `C[C@@H](O)[C@H]1C(=O)N2C(C(=O)O)=C(SCCN=CN)C[C@H]12` was 0.8; that for `O=C(O)CN(CCOCCOCCN(CC(=O)O)CC(=O)O)CC(=O)O` was 0.8.
Consider `Cc1[nH]c(=O)c(C#N)cc1-c1ccc2nccn2c1`, for which the fold change permeability is 0.8.
In the case of `O=C(c1cc(O)c(O)c([N+](=O)[O-])c1)c1ccccc1F`, the fold change permeability is 1.7 (active).
Regarding `Nc1ncnc2c1ncn2[C@@H]1O[C@H](COP(=O)(O)OP(=O)(O)OP(=O)(O)OP(=O)(O)OC[C@@H]2O[C@H](n3cnc4c(N)ncnc43)C(O)[C@@H]2O)[C@H](O)C1O` (some centres undefined), the fold change permeability is 1.
The value for `Clc1cccc(Cl)c1CSc1nnc(-c2cnccn2)s1` was 1.2.
The value for `COc1ccc(CCn2nnnc2C2(c3ccc(C)cc3)CC2)cc1` was 1.6 (active); that for `COc1ccc2c(c1OC)C(=O)O[C@@H]2[C@H]1c2c(cc3c(c2OC)OCO3)CCN1C` was 1.
Take `Fc1ccc(-c2ccc(Nc3nc(Cl)nc(Cl)n3)cc2)cc1`: the fold change permeability is 0.9.
The value for `O=C1/C(=C/c2cccs2)CC/C1=C\c1cccs1` was 1.6 (active).
For `COc1cc(/C=C(\C#N)C(=O)Nc2nnc(C(F)(F)F)s2)ccc1OCc1ccc(C(F)(F)F)cc1C(F)(F)F`, the fold change permeability is 1.5 (active).
The value for `O=C(O)/C=C1\CCCc2ccccc2C1O` (centres undefined) was 0.8.
`O=C(O)CCc1ccc(-c2ccc(Br)cc2)n1-c1ccccc1C(F)(F)F`: the fold change permeability is 1.2.
With `OCCN1CCN(CCCN2c3ccccc3C=Cc3ccccc32)CC1`, the fold change permeability is 1.2.
The value for `CCOC(=O)COc1ccc2c(c1)C[C@@H](NC[C@H](O)c1cccc(Cl)c1)CC2` was 1.1; that for `CCCCC[C@H](CC(=O)NO)C(=O)N[C@H](C(=O)N1CCC[C@H]1CO)C(C)C` was 1.2; that for `N[C@@H](CC(=O)N1CCN(C(c2ccc(F)cc2)c2ccc(F)cc2)CC1)C(=O)N1Cc2ccccc2C1` was 1.1.
For `COc1ccc(-c2csc(NC(=O)[C@H]3CCCCN3S(=O)(=O)c3ccc(C)cc3)n2)cc1`, the fold change permeability is 0.9.
The value for `c1ccc2c(c1)CCCC2C1=NCCN1` (centres undefined) was 0.7 (active).
Consider `CCOC(=O)C1=C(C)NC(C)=C(C(=O)OC)C1c1cccc([N+](=O)[O-])c1` (centres undefined), for which the fold change permeability was 0.8.
For the compound `C[C@H]1c2cccc(O)c2C(O)=C2C(=O)[C@]3(O)C(O)=C(C(N)=O)C(=O)[C@@H](N(C)C)[C@@H]3[C@@H](O)[C@@H]21`, the fold change permeability was 0.9.
The value for `CCCCCCCCCC(=O)N[C@H](CN1CCOCC1)[C@H](O)c1ccccc1` was 0.9; that for `CC(C)(C)c1ccc(S(=O)(=O)/C=C/C#N)cc1` was 1.2; that for `COc1ccc(-c2cc(=O)c3c(O)c(OC)c(OC)cc3o2)cc1O` was 1.6 (active).
The value for `Cn1cnc([N+](=O)[O-])c1Sc1ncnc2nc[nH]c12` was 1.1; that for `CO[C@@]1(NC(=O)CSCC#N)C(=O)N2C(C(=O)O)=C(CSc3nnnn3C)CS[C@@H]21` was 0.9; that for `C=C1CCN([C@H](C)[C@](O)(Cn2cncn2)c2ccc(F)cc2F)CC1` was 1.4 (active).
The value for `O=C(O)c1cc(=O)c2c(Cl)cc(Cl)cc2[nH]1` was 1.1; that for `N[C@@H](Cc1ccc(O)c(I)c1)C(=O)O` was 1.9 (active).
On to `N[C@H](C(=O)O)[C@H](Cc1ccccc1)C(=O)O`, for which the fold change permeability was 1.2.
For `Nc1ncn([C@@H]2O[C@H](CO)[C@@H](O)[C@H]2O)c(=O)n1`, the fold change permeability is 1.1.
The value for `Nc1nc(N)c2nc(CNc3ccc(C(=O)N[C@@H](CCC(=O)O)C(=O)O)cc3)cnc2n1` was 0.9; that for `CN1Cc2sccc2C(c2ccc(O)c(O)c2)C1` (centres undefined) was 1.
As for `NCCCCC(=O)O`, the fold change permeability was 1.1.
